From PubChem BioAssay AID1159580 (chemical genetic matrix, 2015)
In all, about 5,500 compounds went through this assay and about 2,000 (36%) were called active. Not shown: some 18% with an inconclusive outcome. Cut-off read from the data, not from the text of the source: active = normalized growth mostly below about 0.91 (no sharp cut-off); inconclusive = no clear call, values can overlap the other calls; inactive = mostly above about 0.92. This is one part of the list.

Assay: chemical genetic growth profiling, strain panel (AID 1159580);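 note: tested at 20 µM; growth read once vehicle control cultures reached saturation at 30 °C; 1 = growth at the plate median or of vehicle wells; lower values mean less growth of the strain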
Conditions: growth OD

Measured: normalized growth

CNC(=O)O/N=C(\C)SC
inactive: S. cerevisiae deletion strains, locus YJR075W, strain HOC1, active compounds read low 0.99 | S. cerevisiae deletion strains, locus YKL009W, strain mrt4, active compounds read low 1.02 | S. cerevisiae deletion strains, locus YKL068W, active compounds read low 0.986 | S. cerevisiae deletion strains, locus YKL085W, strain MDH1 (second series), active compounds read low 0.985 | S. cerevisiae deletion strains, locus YKL085W, strain MDH1, active compounds read low 0.985 | S. cerevisiae deletion strains, locus YKL160W, strain elf1, active compounds read low 1 | S. cerevisiae deletion strains, locus YKL190W, strain CNB1, active compounds read low 1 | S. cerevisiae deletion strains, locus YKR001C, strain vps1, active compounds read low 0.999 | S. cerevisiae deletion strains, locus YKR026C, strain gcn3, active compounds read low 0.999 | S. cerevisiae deletion strains, locus YKR091W, strain srl3, active compounds read low 1 | S. cerevisiae deletion strains, locus YLL001W, strain dnm1, active compounds read low 1 | S. cerevisiae deletion strains, locus YLL026W, active compounds read low 1 | S. cerevisiae deletion strains, locus YLL041C, strain sdh2, active compounds read low 0.999 | S. cerevisiae deletion strains, locus YLR027C, strain aat2, active compounds read low 0.987 | S. cerevisiae deletion strains, locus YLR039C, strain RIC1, active compounds read low 1.01 | S. cerevisiae deletion strains, locus YLR058C, strain SHM2, active compounds read low 1.01 | S. cerevisiae deletion strains, locus YLR102C, strain apc9, active compounds read low 0.99 | S. cerevisiae deletion strains, locus YLR113W, strain HOG1, active compounds read low 1.01 | S. cerevisiae deletion strains, locus YLR221C, strain rsa3, active compounds read low 1 | S. cerevisiae deletion strains, locus YLR258W, strain gsy2, active compounds read low 0.994 | S. cerevisiae deletion strains, locus YLR262C, strain YPT6 (second series), active compounds read low 1.03 | S. cerevisiae deletion strains, locus YLR262C, strain YPT6, active compounds read low 1.05 | S. cerevisiae deletion strains, locus YLR268W, strain sec22, active compounds read low 0.994 | S. cerevisiae deletion strains, locus YLR320W, strain mms22, active compounds read low 0.995 | S. cerevisiae deletion strains, locus YLR330W, strain CHS5, active compounds read low 1.01 | S. cerevisiae deletion strains, locus YLR342W, strain FKS1 (second series), active compounds read low 1.02 | S. cerevisiae deletion strains, locus YLR342W, strain FKS1, active compounds read low 0.997 | S. cerevisiae deletion strains, locus YLR357W, strain rsc2, active compounds read low 0.983 | S. cerevisiae deletion strains, locus YLR370C, strain arc18, active compounds read low 1 | S. cerevisiae deletion strains, locus YLR371W, strain rom2, active compounds read low 0.98 | S. cerevisiae deletion strains, locus YLR384C, strain iki3, active compounds read low 1 | S. cerevisiae deletion strains, locus YLR418C, strain cdc73, active compounds read low 1.01 | S. cerevisiae deletion strains, locus YML016C, strain PPZ1, active compounds read low 1.01 | S. cerevisiae deletion strains, locus YML032C, strain rad52, active compounds read low 0.981 | S. cerevisiae deletion strains, locus YML120C, strain ndi1, active compounds read low 1.01 | S. cerevisiae deletion strains, locus YML124C, strain tub3, active compounds read low 0.978 | S. cerevisiae deletion strains, locus YMR058W, strain fet3, active compounds read low 1 | S. cerevisiae deletion strains, locus YMR078C, strain ctf18, active compounds read low 0.985 | S. cerevisiae deletion strains, locus YMR125W, strain sto1, active compounds read low 0.999 | S. cerevisiae deletion strains, locus YMR129W, active compounds read low 0.999 | S. cerevisiae deletion strains, locus YMR205C, strain PFK2, active compounds read low 1.01 | S. cerevisiae deletion strains, locus YMR223W, strain ubp8, active compounds read low 0.991 | S. cerevisiae deletion strains, locus YMR231W, strain pep5, active compounds read low 0.982 | S. cerevisiae deletion strains, locus YMR263W, strain SAP30, active compounds read low 1.02 | S. cerevisiae deletion strains, locus YMR307W, strain GAS1, active compounds read low 1.02 | S. cerevisiae deletion strains, locus YNL067W, strain RPL9B, active compounds read low 1.01 | S. cerevisiae deletion strains, locus YNL071W, strain lat1, active compounds read low 1.01 | S. cerevisiae deletion strains, locus YNL128W, strain TEP1, active compounds read low 1.01 | S. cerevisiae deletion strains, locus YNL153C, strain GIM3, active compounds read low 0.996 | S. cerevisiae deletion strains, locus YNL183C, strain NPR1, active compounds read low 0.997 | S. cerevisiae deletion strains, locus YNL209W, strain ssb2, active compounds read low 0.996 | S. cerevisiae deletion strains, locus YNL233W, strain BNI4, active compounds read low 1.03 | S. cerevisiae deletion strains, locus YNL248C, strain rpa49, active compounds read low 1 | S. cerevisiae deletion strains, locus YNL250W, strain rad50, active compounds read low 0.974 | S. cerevisiae deletion strains, locus YNL271C, strain bni1, active compounds read low 0.991 | S. cerevisiae deletion strains, locus YNL298W, strain CLA4, active compounds read low 0.988 | S. cerevisiae deletion strains, locus YNL307C, strain MCK1, active compounds read low 0.981 | S. cerevisiae deletion strains, locus YNL322C, strain KRE1 (second series), active compounds read low 0.995 | S. cerevisiae deletion strains, locus YNL322C, strain KRE1, active compounds read low 1.01 | S. cerevisiae deletion strains, locus YNR049C, strain mso1, active compounds read low 0.998 | S. cerevisiae deletion strains, locus YNR052C, strain pop2, active compounds read low 0.988 | S. cerevisiae deletion strains, locus YOL006C, strain TOP1, active compounds read low 1.07 | S. cerevisiae deletion strains, locus YOL012C, strain htz1 0.858 | S. cerevisiae deletion strains, locus YOL147C, strain pex11, active compounds read low 0.976 | S. cerevisiae deletion strains, locus YOR001W, strain rrp6, active compounds read low 0.989 | S. cerevisiae deletion strains, locus YOR061W, strain CKA2, active compounds read low 1.01 | S. cerevisiae deletion strains, locus YOR069W, strain VPS5, active compounds read low 1 | S. cerevisiae deletion strains, locus YOR070C, strain gyp1, active compounds read low 0.995 | S. cerevisiae deletion strains, locus YOR080W, strain dia2, active compounds read low 0.996 | S. cerevisiae deletion strains, locus YOR083W, strain WHI5, active compounds read low 1 | S. cerevisiae deletion strains, locus YOR106W, strain vam3, active compounds read low 1.01 | S. cerevisiae deletion strains, locus YOR136W, strain idh2, active compounds read low 0.978 | S. cerevisiae deletion strains, locus YOR144C, strain elg1, active compounds read low 0.977 | S. cerevisiae deletion strains, locus YOR184W, strain ser1, active compounds read low 0.993 | S. cerevisiae deletion strains, locus YOR231W, strain MKK1, active compounds read low 1.05 | S. cerevisiae deletion strains, locus YOR265W, strain rbl2, active compounds read low 1.02 | S. cerevisiae deletion strains, locus YOR270C, strain vph1, active compounds read low 1.02 | S. cerevisiae deletion strains, locus YOR290C, strain snf2, active compounds read low 0.981 | S. cerevisiae deletion strains, locus YOR316C, strain cot1, active compounds read low 0.983 | S. cerevisiae deletion strains, locus YPL051W, strain arl3, active compounds read low 1.02 | S. cerevisiae deletion strains, locus YPL055C, strain LGE1, active compounds read low 1.03 | S. cerevisiae deletion strains, locus YPL078C, strain atp4, active compounds read low 0.997 | S. cerevisiae deletion strains, locus YPL106C, strain sse1, active compounds read low 0.982 | S. cerevisiae deletion strains, locus YPL240C, strain hsp82, active compounds read low 0.998 | S. cerevisiae deletion strains, locus YPL241C, strain CIN2, active compounds read low 1 | S. cerevisiae deletion strains, locus YPL256C, strain CLN2, active compounds read low 1.05 | S. cerevisiae deletion strains, locus YPR119W, strain clb2, active compounds read low 0.985 | S. cerevisiae deletion strains, locus YPR141C, strain kar3, active compounds read low 0.989 | S. cerevisiae deletion strains, locus YPR163C, strain tif3, active compounds read low 0.976 | S. cerevisiae deletion strains, locus YPR167C, strain met16, active compounds read low 0.986 | S. cerevisiae deletion strains, strain wtn01, active compounds read low 0.997 | S. cerevisiae strains, strain wild type, active compounds read low 1
